Measurements taken from PubChem BioAssay.
For some of these results: Results with a measured potency or affinity are listed apart. The source made the active and inactive calls. Unless noted, no rule for the calls is given here.

Legend:
[1] = antimalarial activity against Dd2 strain (AID 2302;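 active = growth inhibition above 50% at the single 2 µM test dose, taken to imply half-maximal potency below 2 µM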;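 also: 0% = DMSO untreated growth and 100% = chloroquine plus artemisinin killed control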); details: P. falciparum Dd2 in RBCs, LDH growth readout, 72 h; at 2 µM; hits give high values
[2] = HepG2 cytotoxicity, primary screen, cytotoxicity control for P. falciparum antimalarial project, cell-based, ATP luminescence (AID 2303;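 active = inhibition above 50%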;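 also: 0% = DMSO wells and 100% = digitonin-killed cells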); details: HepG2 viability, 24-48 h, at 10 µM, hits give high values
[3] = molecular target: L-lactate dehydrogenase (Plasmodium falciparum (isolate CDC / Honduras)) (UniProt Q27743); test: PfLDH activity inhibition – cell lysate, 3D7 strain, counter-screen for P. falciparum growth inhibition project (AID 2304);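 also: 0% = vehicle and 100% = reference inhibitor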; details: P. falciparum 3D7 crude extract, LDH APAD/NBT absorbance; at 2 µM; hits give high values
Chain of L-lactate dehydrogenase (Plasmodium falciparum (isolate CDC / Honduras)) (Q27743 whole entry, looked up): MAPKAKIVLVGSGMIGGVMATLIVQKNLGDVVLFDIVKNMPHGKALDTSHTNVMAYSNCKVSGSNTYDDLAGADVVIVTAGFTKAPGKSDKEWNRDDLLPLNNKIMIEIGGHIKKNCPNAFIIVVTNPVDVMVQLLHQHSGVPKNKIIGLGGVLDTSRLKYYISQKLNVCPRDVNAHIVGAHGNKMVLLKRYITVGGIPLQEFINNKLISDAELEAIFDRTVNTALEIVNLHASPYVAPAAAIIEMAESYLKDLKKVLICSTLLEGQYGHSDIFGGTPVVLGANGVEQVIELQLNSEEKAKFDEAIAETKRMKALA

[4] = inhibition of 3D7 malaria parasite growth – strain 3D7 (AID 2306);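 also: 0% = DMSO wells and 100% = chloroquine plus artemisinin control wells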; details: P. falciparum 3D7 erythrocytic growth, LDH absorbance, 72 h; at 2 µM; hits give high values
[5] = molecular target: Calcium-dependent protein kinase 1 (Plasmodium falciparum (isolate 3D7)) (UniProt P62344); test: PfCDPK1 kinase inhibitors, biochemical, TCAMS library (AID 1159585; cut-off not given, nearly all actives have IC50 up to about 0.98 µM;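 also: inhibitors leave more ATP so luminescence rises with inhibition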); details: recombinant PfCDPK1, Kinase-Glo ATP depletion luminescence
Chain of Calcium-dependent protein kinase 1 (Plasmodium falciparum (isolate 3D7)) (P62344 whole entry, looked up): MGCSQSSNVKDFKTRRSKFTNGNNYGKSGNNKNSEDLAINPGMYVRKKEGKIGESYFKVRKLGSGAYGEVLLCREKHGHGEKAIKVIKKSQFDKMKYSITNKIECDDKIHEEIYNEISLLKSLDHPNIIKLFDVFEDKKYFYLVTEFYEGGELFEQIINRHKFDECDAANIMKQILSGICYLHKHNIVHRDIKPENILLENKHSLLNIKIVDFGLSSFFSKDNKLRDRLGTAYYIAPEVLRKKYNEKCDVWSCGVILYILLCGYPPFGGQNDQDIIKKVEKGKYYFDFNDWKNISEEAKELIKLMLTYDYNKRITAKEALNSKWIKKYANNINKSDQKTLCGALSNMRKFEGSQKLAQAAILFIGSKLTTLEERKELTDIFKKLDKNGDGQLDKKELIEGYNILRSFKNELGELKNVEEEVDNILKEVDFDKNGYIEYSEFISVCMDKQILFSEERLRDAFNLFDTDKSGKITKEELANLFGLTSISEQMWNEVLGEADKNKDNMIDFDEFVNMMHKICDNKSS

[6] = molecular target: Plasmodium falciparum protein kinase 6 (PK6, PF3D7_1337100) (UniProt Q8IDW1); test: PfPK6 kinase inhibitors, biochemical, TCAMS library (AID 1159586); details: recombinant PfPK6, Kinase-Glo ATP depletion luminescence
Chain of Plasmodium falciparum protein kinase 6 (PK6, PF3D7_1337100) (Q8IDW1 1-305): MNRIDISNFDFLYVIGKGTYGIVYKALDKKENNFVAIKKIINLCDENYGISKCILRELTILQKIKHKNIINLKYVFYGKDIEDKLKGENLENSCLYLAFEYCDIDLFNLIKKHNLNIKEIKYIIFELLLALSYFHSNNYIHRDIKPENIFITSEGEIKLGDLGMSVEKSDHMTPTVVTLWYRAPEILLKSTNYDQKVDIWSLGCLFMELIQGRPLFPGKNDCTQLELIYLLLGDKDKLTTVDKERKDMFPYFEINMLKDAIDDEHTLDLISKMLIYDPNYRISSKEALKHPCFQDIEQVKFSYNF

[7] = molecular target: Protein kinase 7 (PK7), Plasmodium falciparum 3D7 (PF3D7_0213400) (UniProt Q7YTF7); test: inhibition of Plasmodium PK7 catalytic activity – biochemical, TCAMS antimalarial set, Kinase-Glo luminescence (AID 1159587); details: recombinant PfPK7, Kinase-Glo ATP depletion luminescence
Chain of Protein kinase 7 (PK7), Plasmodium falciparum 3D7 (PF3D7_0213400) (Q7YTF7 1-343): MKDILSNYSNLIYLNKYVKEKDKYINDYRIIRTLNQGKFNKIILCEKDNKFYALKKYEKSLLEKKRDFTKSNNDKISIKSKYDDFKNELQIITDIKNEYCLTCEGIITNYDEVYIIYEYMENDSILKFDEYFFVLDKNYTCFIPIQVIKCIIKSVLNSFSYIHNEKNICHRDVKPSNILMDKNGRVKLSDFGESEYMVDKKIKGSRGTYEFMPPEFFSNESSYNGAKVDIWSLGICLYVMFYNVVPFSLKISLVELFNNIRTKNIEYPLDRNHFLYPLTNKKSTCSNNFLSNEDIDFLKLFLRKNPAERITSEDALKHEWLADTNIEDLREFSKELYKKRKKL

[8] = molecular target: Calcium-dependent protein kinase 4 (Plasmodium falciparum (isolate 3D7)) (UniProt Q8IBS5); test: PfCDPK4 kinase inhibitors, biochemical, TCAMS library (AID 1159588; cut-off not given, nearly all actives have IC50 up to about 0.91 µM); details: recombinant PfCDPK4, Kinase-Glo ATP depletion luminescence
Chain of Calcium-dependent protein kinase 4 (Plasmodium falciparum (isolate 3D7)) (Q8IBS5 whole entry, looked up): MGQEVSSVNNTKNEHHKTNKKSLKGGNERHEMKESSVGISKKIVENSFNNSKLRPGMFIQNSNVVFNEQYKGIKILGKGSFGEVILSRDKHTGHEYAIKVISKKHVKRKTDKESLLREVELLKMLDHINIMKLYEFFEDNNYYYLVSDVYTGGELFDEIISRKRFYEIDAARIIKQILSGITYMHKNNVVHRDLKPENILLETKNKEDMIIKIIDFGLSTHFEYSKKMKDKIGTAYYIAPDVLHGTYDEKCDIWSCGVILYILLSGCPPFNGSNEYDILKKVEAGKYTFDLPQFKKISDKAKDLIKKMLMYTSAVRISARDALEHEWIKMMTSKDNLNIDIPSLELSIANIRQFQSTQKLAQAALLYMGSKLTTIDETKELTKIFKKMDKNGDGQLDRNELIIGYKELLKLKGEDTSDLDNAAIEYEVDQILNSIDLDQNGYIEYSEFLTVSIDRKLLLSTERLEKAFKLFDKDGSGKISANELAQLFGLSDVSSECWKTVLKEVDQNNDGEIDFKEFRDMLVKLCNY

Cc1cccc(/C=C/C(=O)NC2CCC(N3CCC(c4ccccc4C)CC3)CC2)c1 (stereo not drawn)
active: inhibition [2] 67% | growth inhibition [4] 92%
inactive: growth inhibition [1] 20% | inhibition [3] -3% | outcome [5] | outcome [6] | outcome [7] | outcome [8]

CCCCCCCc1c(C)[nH]c2cccc(OC)c2c1=O
inactive: growth inhibition [1] 47% | inhibition [2] 43% | inhibition [3] 0% | outcome [5] | outcome [6] | outcome [7] | outcome [8]
active: growth inhibition [4] 95%

Cc1cc(NC(=O)c2ccco2)ccc1OC1CCN(Cc2ccc(F)cc2)CC1
active: growth inhibition [1] 93% | growth inhibition [4] 96%
inactive: inhibition [2] 4% | inhibition [3] -2% | outcome [5] | outcome [6] | outcome [7] | outcome [8]

COc1cccc(C23N=C(Nc4nc5ccccc5[nH]4)NC2(c2cccc(OC)c2)NC(Nc2nc4ccccc4[nH]2)=N3)c1 (stereo not drawn)
inactive: inhibition [2] -9% | inhibition [3] 3% | outcome [5] | outcome [6] | outcome [7] | outcome [8]
active: growth inhibition [1] 99% | growth inhibition [4] 101%

COc1cccc(-c2nn(C)c3sc(C(=O)Nc4cccnc4)cc23)c1
inactive: growth inhibition [1] 34% | inhibition [2] 1% | inhibition [3] -2% | outcome [5] | outcome [6] | outcome [7] | outcome [8]
active: growth inhibition [4] 86%

N#Cc1cccc(NC(=O)NC2CCN(CCCCCNC(=O)/C=C/c3ccc(Cl)c(Cl)c3)CC2)c1
active: growth inhibition [4] 100%
inactive: growth inhibition [1] 7% | inhibition [2] 31% | inhibition [3] 0% | outcome [5] | outcome [6] | outcome [7] | outcome [8]

COc1ccc2nccc([C@@H](O)CN3CCC(NCCOc4ccc(F)cc4[N+](=O)[O-])CC3)c2c1
inactive: inhibition [2] 8% | inhibition [3] -1% | outcome [5] | outcome [6] | outcome [7] | outcome [8]
active: growth inhibition [1] 92% | growth inhibition [4] 99%

CN(C)C(CNC(=O)c1cc(-c2ccncc2)c(-c2ccc(NC(=O)Nc3ccccc3)cc2)o1)c1ccccc1 (stereo not drawn)
active: growth inhibition [1] 96% | growth inhibition [4] 101%
inactive: inhibition [2] 19% | inhibition [3] 4% | outcome [5] | outcome [6] | outcome [7] | outcome [8]

c1ccc(-c2ccc(-c3nc4ccccc4[nH]3)cc2)cc1
inactive: inhibition [2] 10% | inhibition [3] -5% | outcome [5] | outcome [6] | outcome [7] | outcome [8]
active: growth inhibition [1] 83% | growth inhibition [4] 93%

Cc1ccc(NC(=O)C(C)Sc2n[nH]c(-c3ccccc3Br)n2)cc1 (stereo not drawn)
active: growth inhibition [1] 90% | growth inhibition [4] 89%
inactive: inhibition [2] 2% | inhibition [3] -4% | outcome [5] | outcome [6] | outcome [7] | outcome [8]

Cc1ccc(C)c(NC(=O)CC2C(=O)N(c3ccccc3)C(=S)N2Cc2ccco2)c1 (stereo not drawn)
active: growth inhibition [1] 99% | growth inhibition [4] 101%
inactive: inhibition [2] 9% | inhibition [3] -1% | outcome [5] | outcome [6] | outcome [7] | outcome [8]

Cc1ccc(-c2cc3nc4c(c(NCCCn5ccnc5)n3n2)CCC4)cc1
active: growth inhibition [4] 94%
inactive: growth inhibition [1] 21% | inhibition [2] 22% | inhibition [3] -2% | outcome [5] | outcome [6] | outcome [7] | outcome [8]

O=C(NCCCCN1CCN(CC=Cc2ccccc2)CC1)c1ccc(NC(=O)c2cc(Cl)cc(Cl)c2)cc1
inactive: inhibition [2] 26% | inhibition [3] 4% | outcome [5] | outcome [6] | outcome [7] | outcome [8]
active: growth inhibition [1] 63% | growth inhibition [4] 100%

N=c1n(CCN2CCCCC2)c2ccccc2n1CC(=O)c1cccc([N+](=O)[O-])c1
active: growth inhibition [4] 94%
inactive: growth inhibition [1] 0% | inhibition [2] 10% | inhibition [3] -1% | outcome [5] | outcome [6] | outcome [7] | outcome [8]

Cc1cccc2[nH]c(-c3ccc(-c4ccc(C(=O)NCCN5CCCC5)cc4)s3)nc12
active: growth inhibition [4] 100%
inactive: growth inhibition [1] 13% | inhibition [2] 20% | inhibition [3] 3% | outcome [5] | outcome [6] | outcome [7] | outcome [8]

Nc1ccc(-c2ccc3ccnc(N)c3c2)cn1
inactive: inhibition [2] 43% | inhibition [3] 3% | outcome [5] | outcome [6] | outcome [7] | outcome [8]
active: growth inhibition [1] 100% | growth inhibition [4] 101%

COc1cc(NCC(CN)Cc2ccc3c(c2)OCO3)nc2ccccc12 (stereo not drawn)
inactive: growth inhibition [1] 6% | inhibition [2] 41% | inhibition [3] 0% | outcome [5] | outcome [6] | outcome [7] | outcome [8]
active: growth inhibition [4] 94%

O=C(Nc1ccc2c(c1)CCC2)N[C@H]1CCN(CCCCCNC(=O)[C@@H]2C[C@H]2c2ccc(Cl)c(Cl)c2)C1
inactive: growth inhibition [1] -3% | inhibition [2] 37% | inhibition [3] 2% | outcome [5] | outcome [6] | outcome [7] | outcome [8]
active: growth inhibition [4] 86%

O=C1COC2(CN1C1CCN(Cc3ccc(O)c(Cl)c3)C1)c1ccccc1-c1ccccc12 (stereo not drawn)
inactive: inhibition [2] 5% | inhibition [3] 3% | outcome [5] | outcome [6] | outcome [7] | outcome [8]
active: growth inhibition [1] 63% | growth inhibition [4] 93%

COc1ccc(CNCCCCCCNCCc2ccc(Cl)cc2)cc1OC
inactive: growth inhibition [1] 0% | inhibition [2] 21% | inhibition [3] 0% | outcome [5] | outcome [6] | outcome [7] | outcome [8]
active: growth inhibition [4] 96%

CC(=O)c1ccc(N2C(=O)C3C(Cc4ccc(OC(C)(C)C)cc4)NC4(C(=O)N(Cc5ccc(C(C)(C)C)cc5)c5ccccc54)C3C2=O)cc1 (stereo not drawn)
inactive: inhibition [2] 13% | inhibition [3] 4% | outcome [5] | outcome [6] | outcome [7] | outcome [8]
active: growth inhibition [1] 81% | growth inhibition [4] 86%

Cc1cccc2[nH]c(-c3ccc(-c4cccc(CN5CCN(c6ccncc6)CC5)c4)s3)nc12
inactive: inhibition [2] 48% | inhibition [3] 6% | outcome [5] | outcome [6] | outcome [7] | outcome [8]
active: growth inhibition [1] 99% | growth inhibition [4] 101%

CCOc1ccc(C=CC(=O)Nc2ccc3nc(N4CCN(C)CC4)cc(C)c3c2)cc1OC
inactive: inhibition [2] -2% | inhibition [3] -10% | outcome [5] | outcome [6] | outcome [7] | outcome [8]
active: growth inhibition [1] 70% | growth inhibition [4] 102%

CCc1ccc(O)c(-c2cc(C(=O)Nc3cccnc3)[nH]n2)c1
active: growth inhibition [1] 99% | growth inhibition [4] 98%
inactive: inhibition [2] -4% | inhibition [3] -7% | outcome [5] | outcome [6] | outcome [7] | outcome [8]

CCOC(=O)c1ccc(NC(=O)Nc2ccc(Cn3ncc(N4CCCNCC4)c(Cl)c3=O)cc2)cc1
active: growth inhibition [1] 58% | growth inhibition [4] 88%
inactive: inhibition [2] 2% | inhibition [3] 2% | outcome [5] | outcome [6] | outcome [7] | outcome [8]

CCCSc1nc2c(c(=O)n1Cc1ccco1)C1(CCCCC1)Cc1ccccc1-2
active: growth inhibition [1] 95% | growth inhibition [4] 100%
inactive: inhibition [2] -1% | inhibition [3] 0% | outcome [5] | outcome [6] | outcome [7] | outcome [8]

CCCNS(=O)(=O)c1ccc(NC(=O)C(C)Oc2ccc([N+](=O)[O-])cc2)cc1 (stereo not drawn)
inactive: growth inhibition [1] 37% | inhibition [2] 3% | inhibition [3] 3% | outcome [5] | outcome [6] | outcome [7] | outcome [8]
active: growth inhibition [4] 100%

Cc1cc(OCCCN2CCC(NS(=O)(=O)c3cccc(Br)c3)C2)c2ccccc2n1 (stereo not drawn)
inactive: growth inhibition [1] 40% | inhibition [2] 13% | inhibition [3] 3% | outcome [5] | outcome [6] | outcome [7] | outcome [8]
active: growth inhibition [4] 86%

COc1ccccc1/C=C/C(=O)N(C)C1CCN(CCCCCNC(=O)/C=C/c2ccc(Cl)c(Cl)c2)CC1
inactive: inhibition [3] -3% | outcome [5] | outcome [6] | outcome [7] | outcome [8]
active: growth inhibition [1] 63% | inhibition [2] 71% | growth inhibition [4] 83%

CCCCOP(=O)(OCCCC)C(=Cc1ccc(O)c2ccccc12)P(=O)(OCCCC)OCCCC
active: growth inhibition [1] 64% | growth inhibition [4] 84%
inactive: inhibition [2] 1% | inhibition [3] -6% | outcome [5] | outcome [6] | outcome [7] | outcome [8]

Cc1cc(=O)c(-c2cccc(Oc3ccc(Cl)cc3)c2)c(C)[nH]1
inactive: inhibition [2] -2% | inhibition [3] -4% | outcome [5] | outcome [6] | outcome [7] | outcome [8]
active: growth inhibition [1] 95% | growth inhibition [4] 96%

COC(=O)c1cccc(CNCc2cccc(-c3ccc(-c4nc5c(C)cccc5[nH]4)cc3)c2)c1
inactive: inhibition [2] 3% | inhibition [3] 2% | outcome [5] | outcome [6] | outcome [7] | outcome [8]
active: growth inhibition [1] 52% | growth inhibition [4] 102%

Cc1ccc(-n2cc(CNCCc3ncc(C)[nH]3)c(-c3ccc(F)cc3)n2)cc1
active: growth inhibition [4] 86%
inactive: growth inhibition [1] 12% | inhibition [2] 15% | inhibition [3] -2% | outcome [5] | outcome [6] | outcome [7] | outcome [8]

O=C(NCc1ccc(Cl)cc1)c1ccc(CN2CCCN(Cc3cccc(O)c3)CC2)cc1
active: growth inhibition [4] 82%
inactive: growth inhibition [1] 12% | inhibition [2] 25% | inhibition [3] -5% | outcome [5] | outcome [6] | outcome [7] | outcome [8]

COc1cc2c(cc1OCCN1CCC(N)CC1)N(C(=O)/C=C/c1ccccc1Cl)CC2
active: growth inhibition [4] 91%
inactive: growth inhibition [1] 18% | inhibition [2] 19% | inhibition [3] -7% | outcome [5] | outcome [6] | outcome [7] | outcome [8]

O=C(Nc1ccc2c(c1)OCO2)NC1CCN(c2ccnc(Nc3ccc(F)cc3)n2)C1 (stereo not drawn)
inactive: inhibition [2] 5% | inhibition [3] 3% | outcome [5] | outcome [6] | outcome [7] | outcome [8]
active: growth inhibition [1] 89% | growth inhibition [4] 100%

CCCN1CCN(Cc2ccc(-c3ccc(-c4nc5ccccc5[nH]4)s3)cc2)CC1
active: growth inhibition [1] 93% | growth inhibition [4] 103%
inactive: inhibition [2] 29% | inhibition [3] 5% | outcome [5] | outcome [6] | outcome [7] | outcome [8]

Cc1cccc2[nH]c(-c3cccc(-c4cccc(NC(=O)c5cn(C)c(=O)n5C)c4)c3)nc12
active: growth inhibition [1] 80% | growth inhibition [4] 99%
inactive: inhibition [2] 5% | inhibition [3] -5% | outcome [5] | outcome [6] | outcome [7] | outcome [8]

CC(CNCc1cn(Cc2cc(Br)cc(Br)c2)c2ccccc12)CNc1cc(=O)c2ccccc2[nH]1 (stereo not drawn)
inactive: inhibition [2] 10% | inhibition [3] 6% | outcome [5] | outcome [6] | outcome [7] | outcome [8]
active: growth inhibition [1] 50% | growth inhibition [4] 100%

COc1ccc2nccc([C@@H](O)CN3CC[C@H](NCc4nc5c(cc4Cl)OCC(=O)N5)[C@H](F)C3)c2c1
active: growth inhibition [4] 84%
inactive: growth inhibition [1] 29% | inhibition [2] 4% | inhibition [3] 4% | outcome [5] | outcome [6] | outcome [7] | outcome [8]

c1csc(-c2ccc3c(c2)CC(NCc2c[nH]c4cnccc24)C3)c1 (stereo not drawn)
inactive: growth inhibition [1] 34% | inhibition [2] 9% | inhibition [3] -1% | outcome [5] | outcome [6] | outcome [7] | outcome [8]
active: growth inhibition [4] 100%
